# Results published in paper PMC7862700, “An all-to-all approach to the identification of sequence-specific readers for epigenetic DNA modifications on cytosine”.
# Tests used:
# Test in all cases: DAPPL (digital affinity profiling via proximity ligation, sequencing); 10 mM Tris-HCl pH 7.5, 50 mM NaCl, 1 mM DTT, 4% glycerol, room temperature, 30 min; GST-TFs on glutathione beads, 16-mer random dsDNA library, 0.1% formaldehyde crosslink after washing; high values mean tight binding
# FEV = target: T1, FEV (Homo sapiens, UniProt Q99581 1-238); settings: protein: recombinant; tags: N-terminal GST; dsDNA, one strand shown
# T1 sequence: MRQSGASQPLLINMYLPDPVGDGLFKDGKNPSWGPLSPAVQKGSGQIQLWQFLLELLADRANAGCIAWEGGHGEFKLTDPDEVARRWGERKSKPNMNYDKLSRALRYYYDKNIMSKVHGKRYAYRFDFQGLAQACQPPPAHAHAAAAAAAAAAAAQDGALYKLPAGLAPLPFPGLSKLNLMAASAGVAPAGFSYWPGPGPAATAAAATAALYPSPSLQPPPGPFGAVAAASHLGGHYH
# Method in brief: (§1)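 Pools of DNA-barcoded human transcription factors, expressed in yeast as GST fusions on glutathione beads and combined with a tag-only sample, were incubated with 200 nmole of a 16-mer random double-stranded DNA library. Incubation took 30 min at room temperature in Tris/NaCl/DTT/glycerol buffer and was followed by washing, 0.1% formaldehyde crosslinking, proximity ligation (BsaI/T4 ligase, 1 h, 37 °C), PCR amplification and sequencing on an Illumina NextSeq500. Binding signal is the ratio of a hexamer's read frequency for a factor to its frequency for the tag-only sample.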
# ETV5 = ETV5 (Homo sapiens, UniProt P41161 1-510); settings: protein: recombinant; tags: N-terminal GST; dsDNA, one strand shown
# Chain of ETV5 (P41161 whole entry): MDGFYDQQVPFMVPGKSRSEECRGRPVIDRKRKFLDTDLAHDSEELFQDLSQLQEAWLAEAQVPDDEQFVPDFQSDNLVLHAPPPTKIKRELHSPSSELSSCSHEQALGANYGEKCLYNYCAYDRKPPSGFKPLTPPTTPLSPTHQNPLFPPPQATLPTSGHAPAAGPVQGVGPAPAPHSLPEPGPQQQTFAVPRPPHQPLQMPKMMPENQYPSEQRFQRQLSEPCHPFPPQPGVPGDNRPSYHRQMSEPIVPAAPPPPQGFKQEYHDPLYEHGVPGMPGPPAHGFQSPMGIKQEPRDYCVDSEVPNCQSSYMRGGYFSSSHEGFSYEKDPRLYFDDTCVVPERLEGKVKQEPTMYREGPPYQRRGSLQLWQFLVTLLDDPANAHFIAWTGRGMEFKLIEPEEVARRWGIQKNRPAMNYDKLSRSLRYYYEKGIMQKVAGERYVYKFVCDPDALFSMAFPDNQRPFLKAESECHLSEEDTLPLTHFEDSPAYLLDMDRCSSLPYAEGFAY
# Method in brief: as §1
# HSF1 = HSF1 (Homo sapiens, UniProt Q00613 1-529); settings: protein: recombinant; tags: N-terminal GST; chain copies: 3; dsDNA, one strand shown
# Chain of HSF1 (Q00613 whole entry): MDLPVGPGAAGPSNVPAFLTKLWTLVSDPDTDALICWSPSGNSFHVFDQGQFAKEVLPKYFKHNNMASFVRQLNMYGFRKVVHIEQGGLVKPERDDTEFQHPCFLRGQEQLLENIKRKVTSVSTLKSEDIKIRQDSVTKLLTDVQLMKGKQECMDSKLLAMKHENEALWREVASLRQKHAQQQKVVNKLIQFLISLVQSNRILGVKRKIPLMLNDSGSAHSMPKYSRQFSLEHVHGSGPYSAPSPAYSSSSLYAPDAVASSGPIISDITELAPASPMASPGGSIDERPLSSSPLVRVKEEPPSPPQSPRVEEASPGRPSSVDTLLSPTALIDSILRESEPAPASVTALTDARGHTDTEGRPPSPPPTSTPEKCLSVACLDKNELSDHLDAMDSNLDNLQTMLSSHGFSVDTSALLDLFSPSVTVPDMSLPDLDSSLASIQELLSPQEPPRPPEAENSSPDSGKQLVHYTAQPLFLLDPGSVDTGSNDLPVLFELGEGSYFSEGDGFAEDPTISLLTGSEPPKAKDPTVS
# Method in brief: as §1
# SPIC = target: T2, SPIC (Homo sapiens, UniProt Q8N5J4 1-248); settings: protein: recombinant; tags: N-terminal GST; dsDNA, one strand shown
# T2 sequence: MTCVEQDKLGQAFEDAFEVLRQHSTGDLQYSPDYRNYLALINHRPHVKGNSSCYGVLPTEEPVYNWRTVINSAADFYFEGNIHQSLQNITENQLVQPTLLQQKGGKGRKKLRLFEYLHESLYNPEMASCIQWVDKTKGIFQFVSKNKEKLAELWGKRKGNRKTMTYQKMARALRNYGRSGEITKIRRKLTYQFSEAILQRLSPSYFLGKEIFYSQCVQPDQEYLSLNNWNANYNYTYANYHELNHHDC
# Method in brief: as §1
# ELF4 = ELF4 (Homo sapiens, UniProt Q99607 1-663); settings: protein: recombinant; tags: N-terminal GST; dsDNA, one strand shown
# Chain of ELF4 (Q99607 whole entry): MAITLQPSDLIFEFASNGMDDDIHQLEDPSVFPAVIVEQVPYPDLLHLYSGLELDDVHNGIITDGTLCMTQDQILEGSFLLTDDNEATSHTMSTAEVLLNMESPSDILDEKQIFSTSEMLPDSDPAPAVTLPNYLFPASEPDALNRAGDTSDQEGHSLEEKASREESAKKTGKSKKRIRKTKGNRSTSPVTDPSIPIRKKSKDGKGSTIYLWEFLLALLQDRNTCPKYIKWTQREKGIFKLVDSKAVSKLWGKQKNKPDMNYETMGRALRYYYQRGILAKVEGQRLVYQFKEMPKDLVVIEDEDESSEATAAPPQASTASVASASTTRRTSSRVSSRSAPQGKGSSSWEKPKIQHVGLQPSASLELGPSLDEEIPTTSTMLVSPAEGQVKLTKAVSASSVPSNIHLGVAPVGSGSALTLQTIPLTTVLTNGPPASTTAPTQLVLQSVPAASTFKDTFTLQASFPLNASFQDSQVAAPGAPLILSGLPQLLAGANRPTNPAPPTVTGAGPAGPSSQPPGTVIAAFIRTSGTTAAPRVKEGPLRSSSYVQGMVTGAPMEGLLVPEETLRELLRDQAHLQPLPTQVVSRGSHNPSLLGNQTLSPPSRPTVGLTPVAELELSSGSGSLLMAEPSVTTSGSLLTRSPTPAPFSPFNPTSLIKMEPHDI
# Method in brief: as §1
# ELK4 = target: T3, ELK4 (Homo sapiens, UniProt P28324-2 1-405); settings: protein: recombinant; tags: N-terminal GST; dsDNA, one strand shown
# T3 sequence: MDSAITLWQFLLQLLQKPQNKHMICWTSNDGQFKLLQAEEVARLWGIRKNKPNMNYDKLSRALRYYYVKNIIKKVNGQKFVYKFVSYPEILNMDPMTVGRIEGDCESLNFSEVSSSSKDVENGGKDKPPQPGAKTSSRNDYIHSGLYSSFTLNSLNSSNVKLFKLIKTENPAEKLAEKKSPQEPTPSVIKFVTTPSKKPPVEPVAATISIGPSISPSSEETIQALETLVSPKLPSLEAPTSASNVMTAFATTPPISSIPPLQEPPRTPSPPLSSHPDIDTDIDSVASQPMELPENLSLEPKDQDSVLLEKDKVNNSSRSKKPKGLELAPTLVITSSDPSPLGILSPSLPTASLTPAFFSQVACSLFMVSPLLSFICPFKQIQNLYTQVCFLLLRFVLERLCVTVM
# Method in brief: as §1
# ETV2 = target: T4, ETV2 (Homo sapiens, UniProt O00321 1-342); settings: protein: recombinant; tags: N-terminal GST; dsDNA, one strand shown
# T4 sequence: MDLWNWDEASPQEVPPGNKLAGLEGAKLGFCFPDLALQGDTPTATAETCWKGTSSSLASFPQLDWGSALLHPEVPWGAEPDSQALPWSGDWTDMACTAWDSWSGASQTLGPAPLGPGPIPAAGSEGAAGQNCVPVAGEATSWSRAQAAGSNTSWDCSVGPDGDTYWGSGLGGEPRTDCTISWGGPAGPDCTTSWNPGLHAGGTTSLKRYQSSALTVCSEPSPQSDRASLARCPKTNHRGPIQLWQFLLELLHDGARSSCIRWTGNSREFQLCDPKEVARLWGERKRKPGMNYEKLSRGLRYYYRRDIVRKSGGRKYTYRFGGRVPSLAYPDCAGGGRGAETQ
# Method in brief: as §1
# ELF3 = target: T5, ELF3 (Homo sapiens, UniProt P78545 1-371); settings: protein: recombinant; tags: N-terminal GST; dsDNA, one strand shown
# T5 sequence: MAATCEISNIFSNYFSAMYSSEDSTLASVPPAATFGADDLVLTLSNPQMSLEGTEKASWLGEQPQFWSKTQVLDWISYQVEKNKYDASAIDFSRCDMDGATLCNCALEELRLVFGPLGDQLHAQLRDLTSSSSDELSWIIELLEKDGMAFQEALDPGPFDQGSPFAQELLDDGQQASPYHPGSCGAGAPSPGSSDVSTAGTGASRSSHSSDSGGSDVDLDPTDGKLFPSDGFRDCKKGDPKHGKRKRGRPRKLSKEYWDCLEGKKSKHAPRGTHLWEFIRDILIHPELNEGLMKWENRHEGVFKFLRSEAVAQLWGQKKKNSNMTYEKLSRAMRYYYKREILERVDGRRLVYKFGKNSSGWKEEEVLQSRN
# Method in brief: as §1
# CRX = CRX (Homo sapiens, UniProt O43186 1-299); settings: protein: recombinant; tags: N-terminal GST; dsDNA, one strand shown
# Chain of CRX (O43186 whole entry): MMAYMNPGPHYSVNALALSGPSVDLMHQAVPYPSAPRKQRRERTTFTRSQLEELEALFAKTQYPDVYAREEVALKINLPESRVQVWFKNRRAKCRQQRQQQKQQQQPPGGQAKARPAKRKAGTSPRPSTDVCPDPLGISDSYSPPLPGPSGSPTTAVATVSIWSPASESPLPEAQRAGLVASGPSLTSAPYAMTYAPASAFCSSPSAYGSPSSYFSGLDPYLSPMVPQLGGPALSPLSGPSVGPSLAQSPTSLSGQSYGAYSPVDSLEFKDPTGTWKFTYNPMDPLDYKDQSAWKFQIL
# Method in brief: as §1
# ETV1 = ETV1 (Homo sapiens, UniProt P50549 1-477); settings: protein: recombinant; tags: N-terminal GST; dsDNA, one strand shown
# Chain of ETV1 (P50549 whole entry): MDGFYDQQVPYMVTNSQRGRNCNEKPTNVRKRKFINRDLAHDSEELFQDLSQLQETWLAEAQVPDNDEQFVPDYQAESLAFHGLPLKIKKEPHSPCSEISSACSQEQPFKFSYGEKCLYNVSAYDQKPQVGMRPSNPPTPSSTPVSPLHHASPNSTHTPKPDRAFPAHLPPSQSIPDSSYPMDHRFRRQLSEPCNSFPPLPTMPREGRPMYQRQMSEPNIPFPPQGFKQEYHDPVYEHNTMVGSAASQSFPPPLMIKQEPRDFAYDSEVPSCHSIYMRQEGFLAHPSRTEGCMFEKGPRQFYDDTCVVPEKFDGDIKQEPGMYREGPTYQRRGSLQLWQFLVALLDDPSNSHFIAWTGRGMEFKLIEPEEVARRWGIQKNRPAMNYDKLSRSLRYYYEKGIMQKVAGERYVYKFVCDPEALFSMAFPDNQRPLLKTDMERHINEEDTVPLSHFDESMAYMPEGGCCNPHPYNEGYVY
# Method in brief: as §1
# ERF = target: T6, ERF (Homo sapiens, UniProt P50548 1-548); settings: protein: recombinant; tags: N-terminal GST; dsDNA, one strand shown
# T6 sequence: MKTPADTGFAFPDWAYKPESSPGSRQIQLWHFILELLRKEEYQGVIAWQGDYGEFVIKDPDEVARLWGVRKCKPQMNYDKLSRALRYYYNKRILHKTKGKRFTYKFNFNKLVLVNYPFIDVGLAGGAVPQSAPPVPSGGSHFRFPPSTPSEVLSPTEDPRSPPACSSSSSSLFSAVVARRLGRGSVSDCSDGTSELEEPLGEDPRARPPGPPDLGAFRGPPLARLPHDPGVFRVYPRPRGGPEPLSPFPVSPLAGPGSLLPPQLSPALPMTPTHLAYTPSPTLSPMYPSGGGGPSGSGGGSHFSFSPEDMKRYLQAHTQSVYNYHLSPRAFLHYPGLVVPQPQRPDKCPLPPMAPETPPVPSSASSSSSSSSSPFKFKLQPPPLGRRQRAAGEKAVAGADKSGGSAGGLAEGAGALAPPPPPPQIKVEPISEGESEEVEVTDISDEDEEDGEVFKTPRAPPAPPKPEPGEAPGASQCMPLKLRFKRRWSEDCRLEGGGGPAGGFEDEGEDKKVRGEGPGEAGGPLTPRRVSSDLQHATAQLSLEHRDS
# Method in brief: as §1
# ETV3L = target: T7, ETV3L (Homo sapiens, UniProt Q6ZN32 1-361); settings: protein: recombinant; tags: N-terminal GST; dsDNA, one strand shown
# T7 sequence: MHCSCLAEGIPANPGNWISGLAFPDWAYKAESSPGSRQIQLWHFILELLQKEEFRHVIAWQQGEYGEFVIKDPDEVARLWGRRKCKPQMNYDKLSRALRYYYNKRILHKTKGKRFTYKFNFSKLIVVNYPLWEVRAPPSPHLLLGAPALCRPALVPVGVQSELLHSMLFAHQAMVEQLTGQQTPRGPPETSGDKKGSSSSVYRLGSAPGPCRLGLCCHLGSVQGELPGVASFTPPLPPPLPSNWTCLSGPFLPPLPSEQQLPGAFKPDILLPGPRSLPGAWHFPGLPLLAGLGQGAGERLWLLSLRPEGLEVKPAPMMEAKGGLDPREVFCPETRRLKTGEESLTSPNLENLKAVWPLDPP
# Method in brief: as §1
# ETS2 = target: T8, ETS2 (Homo sapiens, UniProt P15036 1-469); settings: protein: recombinant; tags: N-terminal GST; dsDNA, one strand shown
# T8 sequence: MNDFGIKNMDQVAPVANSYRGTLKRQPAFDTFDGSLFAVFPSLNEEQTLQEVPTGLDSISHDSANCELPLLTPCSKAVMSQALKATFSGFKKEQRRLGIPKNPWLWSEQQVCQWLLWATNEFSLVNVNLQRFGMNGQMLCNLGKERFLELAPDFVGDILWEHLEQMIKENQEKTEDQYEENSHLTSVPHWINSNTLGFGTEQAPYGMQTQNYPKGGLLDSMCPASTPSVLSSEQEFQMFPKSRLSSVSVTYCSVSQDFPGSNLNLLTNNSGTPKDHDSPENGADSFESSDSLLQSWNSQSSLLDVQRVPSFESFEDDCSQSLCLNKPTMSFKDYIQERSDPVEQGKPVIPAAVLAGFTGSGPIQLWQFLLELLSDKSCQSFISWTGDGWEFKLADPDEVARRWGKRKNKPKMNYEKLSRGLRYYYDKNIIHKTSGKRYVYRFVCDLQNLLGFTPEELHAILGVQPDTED
# Method in brief: as §1
# SPDEF = target: T9, SPDEF (Homo sapiens, UniProt O95238 1-335); settings: protein: recombinant; tags: N-terminal GST; dsDNA, one strand shown
# T9 sequence: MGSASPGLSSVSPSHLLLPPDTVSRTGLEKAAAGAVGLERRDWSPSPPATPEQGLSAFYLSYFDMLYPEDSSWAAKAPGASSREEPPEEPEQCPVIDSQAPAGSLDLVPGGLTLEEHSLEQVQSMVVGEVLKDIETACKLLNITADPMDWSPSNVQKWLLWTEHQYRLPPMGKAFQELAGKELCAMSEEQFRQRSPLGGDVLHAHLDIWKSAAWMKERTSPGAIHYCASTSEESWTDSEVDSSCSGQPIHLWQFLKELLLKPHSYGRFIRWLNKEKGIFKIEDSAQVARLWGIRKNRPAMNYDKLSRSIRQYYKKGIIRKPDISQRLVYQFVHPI
# Method in brief: as §1
# ETV7 = target: T10, ETV7 (Homo sapiens, UniProt Q9Y603 1-341); settings: protein: recombinant; tags: N-terminal GST; dsDNA, one strand shown
# T10 sequence: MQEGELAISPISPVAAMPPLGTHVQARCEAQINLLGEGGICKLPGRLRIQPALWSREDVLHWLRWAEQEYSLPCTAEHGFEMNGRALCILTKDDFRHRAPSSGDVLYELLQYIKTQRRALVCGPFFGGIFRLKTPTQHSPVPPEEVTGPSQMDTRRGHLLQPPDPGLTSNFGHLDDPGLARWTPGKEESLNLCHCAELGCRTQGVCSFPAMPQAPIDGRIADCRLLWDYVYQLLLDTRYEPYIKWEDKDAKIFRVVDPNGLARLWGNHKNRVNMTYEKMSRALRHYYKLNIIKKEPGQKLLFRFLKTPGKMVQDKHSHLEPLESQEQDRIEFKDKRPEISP
# Method in brief: as §1
# ELF5 = target: T11, ELF5 (Homo sapiens, UniProt Q9UKW6-2 1-255); settings: protein: recombinant; tags: N-terminal GST; dsDNA, one strand shown
# T11 sequence: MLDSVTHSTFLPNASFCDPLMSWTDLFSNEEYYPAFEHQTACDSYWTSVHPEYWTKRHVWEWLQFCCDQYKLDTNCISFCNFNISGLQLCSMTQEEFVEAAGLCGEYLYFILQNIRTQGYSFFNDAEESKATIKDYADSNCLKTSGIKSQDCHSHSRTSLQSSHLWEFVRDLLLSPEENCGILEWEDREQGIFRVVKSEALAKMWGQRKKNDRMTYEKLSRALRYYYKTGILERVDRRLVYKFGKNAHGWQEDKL
# Method in brief: as §1
# ETV3 = target: T12, ETV3 (Homo sapiens, UniProt P41162-2 1-143); settings: protein: recombinant; tags: N-terminal GST; dsDNA, one strand shown
# T12 sequence: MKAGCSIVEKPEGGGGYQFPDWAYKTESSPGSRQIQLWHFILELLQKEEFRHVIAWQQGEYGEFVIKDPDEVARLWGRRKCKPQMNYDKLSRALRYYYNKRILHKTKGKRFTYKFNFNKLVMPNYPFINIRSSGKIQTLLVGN
# Method in brief: as §1
# ETV6 = ETV6 (Homo sapiens, UniProt P41212 1-452); settings: protein: recombinant; tags: N-terminal GST; dsDNA, one strand shown
# Chain of ETV6 (P41212 whole entry): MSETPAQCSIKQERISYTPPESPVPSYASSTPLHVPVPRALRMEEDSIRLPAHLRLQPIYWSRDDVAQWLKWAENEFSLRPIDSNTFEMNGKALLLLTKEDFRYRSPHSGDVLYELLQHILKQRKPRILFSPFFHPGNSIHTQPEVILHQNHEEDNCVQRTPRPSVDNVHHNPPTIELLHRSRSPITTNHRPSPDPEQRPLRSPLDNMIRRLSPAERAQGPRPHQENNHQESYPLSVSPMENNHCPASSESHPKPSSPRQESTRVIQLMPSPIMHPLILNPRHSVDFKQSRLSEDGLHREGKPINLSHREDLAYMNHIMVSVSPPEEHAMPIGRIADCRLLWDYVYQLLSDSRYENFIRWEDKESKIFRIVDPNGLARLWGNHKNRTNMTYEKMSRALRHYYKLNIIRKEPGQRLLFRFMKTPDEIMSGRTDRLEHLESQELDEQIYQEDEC
# Method in brief: as §1
sequence,measurement,setting,value
AAATAC,binding signal,FEV,"1.41 fold enrichment (6-mer frequency, TF over GST control)"
same,binding signal,ETV5,"1.43 fold enrichment (6-mer frequency, TF over GST control)"
same,binding signal,HSF1,"1.36 fold enrichment (6-mer frequency, TF over GST control)"
same,binding signal,SPIC,"1.3 fold enrichment (6-mer frequency, TF over GST control)"
same,binding signal,ELF4,"1.36 fold enrichment (6-mer frequency, TF over GST control)"
same,binding signal,ELK4,"1.18 fold enrichment (6-mer frequency, TF over GST control)"
same,binding signal,ETV2,"1.51 fold enrichment (6-mer frequency, TF over GST control)"
same,binding signal,ELF3,"1.37 fold enrichment (6-mer frequency, TF over GST control)"
same,binding signal,CRX,"1.46 fold enrichment (6-mer frequency, TF over GST control)"
same,binding signal,ETV1,"1.39 fold enrichment (6-mer frequency, TF over GST control)"
same,binding signal,ERF,"1.48 fold enrichment (6-mer frequency, TF over GST control)"
same,binding signal,ETV3L,"1.35 fold enrichment (6-mer frequency, TF over GST control)"
same,binding signal,ETS2,"1.39 fold enrichment (6-mer frequency, TF over GST control)"
same,binding signal,SPDEF,"1.41 fold enrichment (6-mer frequency, TF over GST control)"
same,binding signal,ETV7,"1.5 fold enrichment (6-mer frequency, TF over GST control)"
same,binding signal,ELF5,"1.52 fold enrichment (6-mer frequency, TF over GST control)"
same,binding signal,ETV3,"1.39 fold enrichment (6-mer frequency, TF over GST control)"
same,binding signal,ETV6,"1.49 fold enrichment (6-mer frequency, TF over GST control)"
